Data taken from PubChem BioAssay (NCI).
This is part of a sample that, as a whole, favours compounds with a hit. Of some 79,000 tested, about 15% had one in any assay. Values without a mark were called inactive. Activity calls are given as the source filed them. Cut-off read from the data, not from the text of the source: active = growth inhibition above about 70%; inactive = the rest.

Tests used:
[1] = NCI Yeast Anticancer Drug Screen. Data for the rad50 strain (AID 155);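 note: 0% = growth of vehicle-only cultures of the same strain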; details: S. cerevisiae rad50 strain growth inhibition, hits give high values; at 50.0 µM unless noted
In short: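 Relative growth inhibition (compound vs vehicle) was measured in yeast with a defined repair-gene alteration.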

[2] = NCI Yeast Anticancer Drug Screen. Data for the mec2-1 strain (AID 157); details: S. cerevisiae mec2-1 strain, hits give high values; at 50.0 µM unless noted
In short: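 Compounds were applied to mec2-1 yeast cells. Their growth was then compared with that of vehicle-treated cultures to give growth inhibition.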

[3] = NCI Yeast Anticancer Drug Screen. Data for the sgs1 mgt1 strain (AID 161);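 note: 0% = growth of cultures given vehicle only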; details: S. cerevisiae sgs1 mgt1 strain, hits give high values; at 50.0 µM unless noted
In short: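 Growth of a repair-deficient yeast mutant was monitored after compound treatment and expressed as inhibition relative to vehicle-treated cultures.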

[4] = NCI Yeast Anticancer Drug Screen. Data for the cln2 rad14 strain (AID 165);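 note: 0% = growth equal to vehicle treated cultures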; details: S. cerevisiae cln2 rad14 strain, hits give high values; at 50.0 µM unless noted
In short: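 Strain: cln2 rad14 yeast, altered in cell cycle control and DNA damage repair. Read-out: growth inhibition vs vehicle.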

[5] = NCI Yeast Anticancer Drug Screen. Data for the bub3 strain (AID 167); details: S. cerevisiae bub3 mutant strain, hits give high values; at 50.0 µM unless noted
In short: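 Screening used yeast with an engineered genetic alteration affecting cell cycle control. Compound-exposed cultures were compared with vehicle cultures, and reduced growth was taken as inhibition.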

[6] = NCI Yeast Anticancer Drug Screen. Data for the mlh1 rad18 strain (AID 175); details: S. cerevisiae mlh1 rad18 strain growth inhibition, hits give high values; at 50.0 µM unless noted
In short: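 A repair-deficient yeast strain is exposed to test compound, and growth is scored relative to vehicle-treated controls.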

SMILES | growth inhibition [1] | growth inhibition [2] | growth inhibition [3] | growth inhibition [4] | growth inhibition [5] | growth inhibition [6]
Clc1ncc(Cl)c(Cl)n1 | 68.7% | 18.6% | -46.8% | -22.5% | -50.8% | –
NC(=O)Nc1ccccc1-c1ccccc1 | -0.6% | -11.2% | 13.8% | -26.4% | -10.8% | –
Cc1nc2c(n1-c1ccc(Br)cc1)C(=O)c1ccccc1C2=O | 33.9% | -17.9% | -4.4% | 12.3% | -30.2% | –
O=C1C=CC(=O)C(CNc2ccc(C(=O)OCc3ccccc3)cc2)=C1 | 23.6% | 8.75% | -28.9% | -30.6% | -42.9% | -3.1%
C=CCCCCCCCCCCCCCCCC | -24% | -49% | -23.1% | -13.2% | -27.6% | –
O=C(Nc1ccccc1)Nc1ccc([N+](=O)[O-])cc1[N+](=O)[O-] | 25.5% | 5.95% | 26.9% | 19.7% | 11.9% | –
O=C(CCC(=O)Nc1ccc(Cl)c(Cl)c1)Cc1nc2ccccc2o1 | -8.25% | -24.4% | -11.2% | 18.6% | -13.7% | –
CS(=O)(=O)c1nc2[nH]cnc(=S)c2[nH]1 | 8% | -8.2% | -3.5% | 10.9% | 20.9% | –
C[C@H]1CC(=O)[C@@]2(O)C#C/C=C\C#C[C@@H]3Nc4c(cc(O)c5c4C(=O)c4ccccc4C5=O)[C@]24O[C@]314 | 78% (active) | 82% (active) | 85.2% (active) | 86.9% (active) | 85.8% (active) | –
C=C1COC(O)(C2OCOC(C3CC(=O)NC(=O)C3)C2O)C1C (configuration not stated) | 88% (active) | 91.2% (active) | 91.5% (active) | 89.8% (active) | 89.2% (active) | –
Cc1ccc2[nH]c3c(c2c1)C(=O)CCC3 | -7.6% | -2.95% | -12.3% | -20.7% | -17.9% | –
COc1cccc2c1C(=O)c1c(O)c3c(c(O)c1C2=O)C[C@@](O)(C(=O)CO)CC3OC1CC(O)C(O)C(C)O1 (some centres not stated) | 72% (active) | 52.8% | 33.2% | 28.8% | 63.2% | –
O=C(O)c1c(-c2nccc3ccccc23)[nH]c(-c2ccccc2)c1S(=O)(=O)O | -23.1% | 5.7% | -18.9% | -35.3% | -24.4% | –
Nc1nc(Cl)c(C=O)c(NCC2(CO)CC(CCc3ccccc3)C2)n1 (configuration not stated) | 15.4% | 9.95% | -32.8% | -2.2% | -22% | –
C=CCCC(CCC=C)(C(=O)O)C(=O)O | -7.1% | -9.7% | -16.7% | 6.65% | -20.9% | –
CCOC(=O)C(Cc1cc(N)c(Oc2ccc(OC)cc2)c(N)c1)NC(C)=O (configuration not stated) | -16.1% | -36.9% | -4.65% | 14.9% | -9.1% | –
CC1(C)C=C(C(c2cccc([N+](=O)[O-])c2)N2CCCCC2)C(=O)c2ccccc21 (configuration not stated) | -26.9% | -10.7% | -13.2% | -40.9% | -0.9% | -13.3%
Cc1cc[n+](CCC(N)=O)cc1 | -10.8% | -30.8% | -3% | 1.85% | -16.9% | -19.9%
Cc1ccc(C)c(Nc2c(C)ccc(C)c2C(=O)O)c1 | -5.3% | -1.05% | 12.4% | 14% | -10.1% | -12.6%
c1ccc(CN2CCOC2)cc1 | 15.6% | 5.85% | -13.1% | 11% | -2.2% | -35.6%
CCOC(=N)C1(O)CCCCC1 | -9.05% | -6.75% | -13.4% | -5.1% | -3.8% | –
C=CCc1cc(-c2cc(CC=C)c(O)c(CN(CC)CC)c2)cc(CN(CC)CC)c1O | -9% | -5.2% | -20% | -18% | -12.1% | –
COc1ccc(C2=Nc3c(nc(OC)[nH]c3=O)NC(c3ccccc3)C2)cc1 (configuration not stated) | 12.3% | 10.2% | -10.5% | 7.55% | -8.95% | -21.8%
O=C1[C@H]2ON(c3ccccc3)C(c3ccccc3)[C@H]2C(=O)N1c1ccc(Cc2ccc(N3C(=O)[C@@H]4ON(c5ccccc5)C(c5ccccc5)[C@@H]4C3=O)cc2)cc1 (some centres not stated) | 3.1% | 3.45% | 12.6% | 21.5% | 26.5% | 11.8%
